# ALR inh – inhibitors of human sulfhydryl oxidase ALR; P55789; purified ALR, DTT oxidation, H2O2 HRP-luminol luminescence; inhibition, % (concentration not given with the values); 290,000 tested, 3.8% active; AID 485317;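 active means mean replicate inhibition above about 79%, with every replicate also reaching it, limit read from the data; inconclusive means only one of the two criteria met; inactive means mean below limit and not every replicate reaching it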
# Cardio protect – modulators protecting cardiomyocytes from myocardial damage; H9c2 cardiomyocytes, H2O2 injury protection, ATPLite, 2 h; protection from H2O2 cell death, % at 20 µM; 360,000 tested, 0.63% active; AID 588492;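 active means compounds giving at least 50% protection of heart cells from peroxide-induced death in the single-dose screen, raw or plate-pattern-corrected value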;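 further: 0% = DMSO wells with peroxide and 100% = DMSO wells without peroxide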
# UBC9 SUMO inh – SUMOylation inhibition; P63279; HTRF SUMOylation assay, SAE1/SAE2 + UBC9, in vitro; inhibition, % at 35 µM; 290,000 tested, 0.36% active; AID 2006; in the data active means inhibition above about 50%, passing the limit was not always enough; inconclusive means no clear call, values can overlap the other calls
# Target sequence (P63279 whole entry, looked up): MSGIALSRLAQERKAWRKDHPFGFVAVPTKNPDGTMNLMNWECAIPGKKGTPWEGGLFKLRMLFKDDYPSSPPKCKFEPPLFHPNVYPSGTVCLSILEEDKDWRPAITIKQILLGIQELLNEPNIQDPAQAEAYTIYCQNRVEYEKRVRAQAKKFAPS
# NTR1 agonist – NTR1 (human) agonism; P30989; NTR1-U2OS beta-arrestin-GFP spot imaging, agonist mode; activation, % at 20 µM; 330,000 tested, 0.17% active; AID 493036;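 active means activation at or above 40% of the spot to cytoplasm intensity ratio, with at least 20 cells analyzed; inconclusive means wells under 20 cells, flagged as cytotoxic or low count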;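 further: 0% = DMSO without peptide and 100% = 100 nM NTR1 peptide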
# Target sequence (P30989 whole entry, looked up): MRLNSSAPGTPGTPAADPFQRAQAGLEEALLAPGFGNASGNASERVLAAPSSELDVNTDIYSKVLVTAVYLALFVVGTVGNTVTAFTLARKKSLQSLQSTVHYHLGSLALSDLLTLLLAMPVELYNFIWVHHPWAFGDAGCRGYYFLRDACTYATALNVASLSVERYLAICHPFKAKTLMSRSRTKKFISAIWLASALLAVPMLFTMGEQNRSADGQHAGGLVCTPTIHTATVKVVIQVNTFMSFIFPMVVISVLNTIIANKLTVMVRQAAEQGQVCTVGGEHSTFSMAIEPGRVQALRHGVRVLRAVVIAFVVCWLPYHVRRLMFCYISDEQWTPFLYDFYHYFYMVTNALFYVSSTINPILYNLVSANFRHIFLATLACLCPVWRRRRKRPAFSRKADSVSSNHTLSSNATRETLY
# Numbers without * were called inactive; ? = inconclusive; . = not tested or not shown. The list is not random: actives were taken first. Their share in the collection is about 3.9%.
SMILES,ALR inh,Cardio protect,UBC9 SUMO inh,NTR1 agonist
COC(=O)c1ccc(Cn2nnc3c(=O)[nH]c(C4CCCN(S(=O)(=O)c5ccccc5)C4)nc32)cc1 (stereo not given),5,61*,12,4
COc1ccc(C(=O)N/N=C/c2ccc(OC)c(CSc3ccccn3)c2)cc1,99*,20,0,2
Cn1c(CSc2nc3ccccc3s2)nc2ccccc21,.,-6,2,1
O=C(NCCc1ccccc1)C1CCCN(S(=O)(=O)c2cnc[nH]2)C1 (stereo not given),87*,3,-16,0
Oc1c(Br)cc(Br)cc1C=Nc1ccc2c(c1)OCCO2,-5,84*,44,2
O=C(Nc1ccc2c(c1)CCC2)c1cc(=O)[nH]c2ccccc12,-4,0,26,-2
CC(C)c1ccc(NC(=O)CSc2nc3ncccc3[nH]2)cc1,55,-16,-1,2
CCOc1cc2[nH]c(=S)n(CC3CCCO3)c(=O)c2cc1OCC (stereo not given),95*,11,16,8
COc1cccc(C2NC(c3cccc(OC)c3O)C(C)C(=O)C2C)c1O (stereo not given),87*,22,15,2
CCN(CCCNC(=O)CNC(=O)Cn1cnc2ccccc2c1=O)c1ccccc1,98*,7,8,0
Cc1cc(C)nc(SCc2cc(=O)c(OC(=O)c3cc([N+](=O)[O-])ccc3Cl)co2)n1,94*,30,-8,0
Cc1ccc(C)c(OCC(=O)Nc2c(C)n(C)n(-c3ccccc3)c2=O)c1,.,5,.,5
COc1ccc(NC(=O)CNS(=O)(=O)c2ccc3nc(C)sc3c2)c(OC)c1,99*,-7,9,0
Cc1cccc(NC(=O)CN2CCN(C(=O)c3ccc(-c4nc5ccccc5s4)o3)CC2)c1C,.,21,.,16
C=CCN(C(=O)c1csnn1)C(C(=O)NC1CCCCC1)c1ccccc1 (stereo not given),-8,-1,0,0
Cc1cccc(C(=O)Nc2nnc(-c3ccncc3)o2)c1,97*,3,14,-1
Cc1noc(C)c1S(=O)(=O)N(C)C[C@H]1Oc2c(NC(=O)NC3CCCCC3)cccc2C(=O)N([C@H](C)CO)C[C@@H]1C,-3,8,.,1
COc1cccc(NC(=O)CSc2nc(O)c(C)c(=O)n2-c2ccc(C)cc2)c1,98*,-1,14,0
COc1ccc(S(=O)(=O)NCc2ccco2)cc1C(=O)N1CCCCC1,-15,1,12,0
CCCCNC(=S)N(C)/N=C/c1ccc(F)cc1,0,-4,9,4
COc1ccc(-c2nc(CSCC(=O)NC3CCCc4ccccc43)c(C)o2)cc1 (stereo not given),?,-7,-14,1
S=C(Nc1ccc2nc(-c3ccccn3)c(-c3ccccn3)nc2c1)N1CCCCC1,.,11,69*,8
Cn1c2ccccc2c2cc(/C=N/NC(=O)c3cc(O)ccc3O)ccc21,-4,53*,58*,9
COc1cc(CN(C(=S)NCC(=O)NC2CCCC2)C2CCCC2)cc(OC)c1OC,-4,4,16,3
CCCN(CCC)CCCNC(=O)c1cc2cc3ccc(OC)cc3nc2o1,-6,-8,41,0
SMILES,ALR inh,Cardio protect,UBC9 SUMO inh,NTR1 agonist
Clc1ccc(CSc2ccc(-c3ccco3)nn2)cc1,41,-5,29,0
COC(C/C=C\C(=O)[C@H](C)OCc1ccccc1)OC,83*,0,.,0
COc1cc(C(=O)Nc2nc(-c3ccc(Cl)cc3)c(C)s2)ccc1OCC(=O)Nc1ccc(F)cc1,6,-16,-1,0
Cc1ccc(NC(=O)CCl)c(C)c1,.,-8,15,0
CCOc1ccc(NC(=O)Nc2ccc3c(c2)nnn3C)cc1,99*,12,-12,-1
Cc1nnsc1C(=O)N1CCN(c2ccc(C#N)cn2)CC1,-20,-1,8,0
COc1cc(NC(=O)CN2C(=O)C(c3ccccc3)=NC23CCCCCC3)cc(OC)c1,55,-1,-52,10
Cc1ccc2[nH]cc(CCNC(=O)c3cccs3)c2c1,97*,-9,-11,-1
Cc1nc2sccn2c(=O)c1S(=O)(=O)NCc1ccccc1Cl,-7,-4,5,-1
COc1ccc(-c2nnc(SCC(=O)Nc3sc4c(c3C#N)CCC4)n2CC2CCCO2)cc1 (stereo not given),.,-12,-19,.
COc1cccc(C(C2C(=O)CC(C)(C)CC2=O)C2C(=O)CC(C)(C)CC2=O)c1,.,1,12,2
Cc1oc(C(C)(C)C)cc1C(=O)NCc1ccc2c(c1)OCO2,0,-4,-8,0
COCCn1cnc2c(c1=O)c1nc3ccccc3nc1n2/N=C/c1ccco1,-12,26,16,0
COc1ccc(C2=NN(CN3C(=O)C(=O)c4ccccc43)C(c3ccc(C)cc3)C2)cc1 (stereo not given),-2,-12,11,6
O=c1cc(-c2ccc(O)c(O)c2)oc2c(C3O[C@H](CO)[C@@H](O)[C@H](O)[C@H]3O)c(O)cc(O)c12 (stereo not given in full),99*,2,33,-1
O=C(O)c1cnc(-c2ccccc2)nc1Sc1ccccc1,1,-3,20,-2
COc1ccc(/C=N/NC(=O)CNC(=O)c2ccc3c(c2)OCCO3)cc1OC,-4,-6,22,4
Nc1cc(S(=O)(=O)Nc2cc(Cl)ccc2Cl)ccc1N1CCOCC1,13,-16,11,1
N#Cc1c2ccc(O)cc2n2ccccc12,11,69*,37,4
COc1cc2cnc(CCCC#N)cc2cc1OC,-9,-2,.,6
CCCN(c1ccccc1F)S(=O)(=O)c1cc(-c2cc(C)no2)ccc1OC,54,0,7,2
Cc1cc[n+](CC(=O)c2ccc3c(c2)OCCO3)cc1,0,-2,-3,-2
O=C(Cc1ccc(S(=O)(=O)N2CCCC2)s1)N1CCOCC1,7,4,-24,3
COc1cc(-c2nc3cccc(C)n3c2NCC2CCCO2)ccc1O (stereo not given),99*,22,25,3
COc1cccc(C(C2=C(O)CC(C)(C)CC2=O)C2C(=O)CC(C)(C)CC2=O)c1 (stereo not given),98*,2,10,-1
SMILES,ALR inh,Cardio protect,UBC9 SUMO inh,NTR1 agonist
CCCc1cc(=O)[nH]c(SCc2ccccc2Cl)n1,99*,-3,-5,0
Cc1ccc(NC(=S)NNC(=O)c2nn(C)c(C)c2Cl)cc1,90*,2,-75,2
c1ccc2c(c1)CSc1ccccc1N2,98*,-7,.,0
CN(C(=O)c1ccc(NC(=O)Cc2ccc(NC(=O)C3CCCN(C(=O)CCc4ccccc4)C3)cc2)cc1)C1CC1 (stereo not given),-3,-14,.,0
COc1ccc(Br)cc1CSC(=N)N,99*,-12,-3,1
CSCCC(c1nnnn1C1CCCCC1)N1CCN(C/C=C/c2ccccc2)CC1 (stereo not given),.,1,.,.
Cc1ccc(Cl)cc1NC(=O)CSc1sc2c(O)cc(=O)[nH]c2c1C#N,92*,0,24,2
CC(NC(=O)C(=O)N1CCCCC1)C(c1cccs1)N1CCN(c2ccc(F)cc2)CC1 (stereo not given),98*,-8,-5,0
Cc1cc(S(=O)(=O)c2ccc([N+](=O)[O-])cn2)ccc1Br,-3,-22,.,4
Cc1ccc(-c2nc(CS(=O)(=O)CC(=O)NCCN3CCOCC3)c(C)o2)cc1,-3,2,-3,0
COC(=O)c1cc(NC2c3ccccc3C(=O)N2Cc2ccco2)cc(C(=O)OC)c1 (stereo not given),3,0,10,4
CN(C)CCNC(=O)c1ccc2c(c1)N(Cc1ccc(F)cc1)CCS2,99*,26,30,4
CC1CC(C)CN(C(=O)CNS(=O)(=O)c2ccc(Br)s2)C1 (stereo not given),.,2,-1,4
O=Cc1[nH]c2ccccc2c1N(C(=O)CCl)c1ccc([N+](=O)[O-])cc1,99*,-7,16,8
O=C(NCc1cccc(Cl)c1)c1ccc2ccccc2n1,.,-14,-7,1
